Measured values reported in PubChem BioAssay (EPA / NIEHS).
Values joined by “and” are separate entries in the source; they are usually repeats but may differ in a detail not shown here. Equal entries are not always repeated. Inconclusive results are not listed. More than one record can exist for a structure, and the calls need not agree. Active and inactive are the calls of the source. Rule for the calls: active = hit-call score of the fitted dose curve at least 0.9, where 1 is the maximum; inconclusive = response in the unintended direction; inactive = score below 0.9.

Key:
[1] = tested on: turtle Estrogen Receptor (ERa), gene 101933533; test: ATG_trERa_XSP2: Attagene TRANS-FACTORIAL Multi-Species (XSP2) HepG2 Assay for turtle Estrogen Receptor (ERa) (AID 2283812);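 note: human HepG2 liver cells transiently expressing turtle ERa-Gal4 chimeric receptor; actives raise reporter signal above DMSO so AC50 reflects agonist activity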
In short: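 HepG2 cells transiently transfected with GAL4-UAS reporter units expressing turtle ERa-Gal4 chimera. Reporter mRNA measured after 24 h dosing by RT-PCR, fluorescent labelling and capillary electrophoresis; gain of signal fitted versus DMSO.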

[2] = target: Estrogen receptor beta (Homo sapiens) (UniProt Q92731); test: ATG_hERb_XSP2: Attagene TRANS-FACTORIAL Multi-Species (XSP2) HepG2 Assay for human Estrogen Receptor (ERb) (AID 2283813);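 note: actives raise reporter mRNA above DMSO so AC50 reflects agonist induction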
In short: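 HepG2 cells transiently transfected with GAL4-UAS reporter units and chimeric human ERb-Gal4, 24 h exposure. Reporter mRNA quantified by RT-PCR with FAM labelling, HpaI digestion and capillary electrophoresis; gain of signal versus DMSO.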

[3] = target: GAL4 Transcription Factor (Internal Marker), GAL4 (gene 855828) (UniProt P04386); test: ATG_GAL4_XSP2: Attagene TRANS-FACTORIAL Multi-Species (XSP2) HepG2 Assay for GAL4 Transcription Factor (Internal Marker) (AID 2283814);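 note: GAL4 reporter mRNA background control in MRTU transfected cells not a receptor target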
In short: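 HepG2 cells transiently transfected with GAL4-UAS reporter units, stimulated with 3 nM 6-alpha-fluorotestosterone plus 1.5 nM norgestrel, dosed 24 h. Reporter mRNA by RT-PCR/capillary electrophoresis; gain-of-signal fit versus DMSO, background control.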

[4] = target: zebrafish Estrogen Receptor (ER1), esr1 (gene 259252) (UniProt P57717); test: ATG_zfER1_XSP2: Attagene TRANS-FACTORIAL Multi-Species (XSP2) HepG2 Assay for zebrafish Estrogen Receptor (ER1) (AID 2283816)
In short: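 HepG2 cells transiently transfected with a GAL4-UAS reporter and a chimeric zebrafish ER1-Gal4 construct, dosed 24 h. Reporter mRNA quantified by RT-PCR, labelling, HpaI digestion and capillary electrophoresis, relative to DMSO.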

[5] = target: chicken Estrogen Receptor (ERa), ESR1 (gene 396099) (UniProt P06212); test: ATG_chERa_XSP2: Attagene TRANS-FACTORIAL Multi-Species (XSP2) HepG2 Assay for chicken Estrogen Receptor (ERa) (AID 2283817);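 note: actives raise reporter signal above DMSO so AC50 reflects ER activation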
In short: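 HepG2 cells transiently transfected with multiplexed GAL4-UAS reporter units expressing chimeric chicken ERa-Gal4; 24 h compound exposure. Reporter mRNA measured by RT-PCR with 6-FAM labelling, HpaI digestion and capillary electrophoresis; gain-of-signal fitted versus DMSO.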

[6] = tested on: zebrafish Estrogen Receptor (ER2a), gene 317734; test: ATG_zfER2a_XSP2: Attagene TRANS-FACTORIAL Multi-Species (XSP2) HepG2 Assay for zebrafish Estrogen Receptor (ER2a) (AID 2283818);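 note: hits raise reporter mRNA so AC50 reflects activation of zebrafish ER2a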
In short: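 HepG2 cells transiently transfected with GAL4-UAS reporter units and chimeric zebrafish ER2a-Gal4, exposed 24 h; medium contains 3 nM 6-alpha-fluorotestosterone and 1.5 nM norgestrel. Reporter mRNA quantified by RT-PCR, HpaI digestion, capillary electrophoresis; gain versus DMSO.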

[7] = tested on: frog Estrogen Receptor (ER), gene 398734; test: ATG_frER1_XSP2: Attagene TRANS-FACTORIAL Multi-Species (XSP2) HepG2 Assay for frog Estrogen Receptor (ER) (AID 2283821);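 note: hits raise reporter mRNA above DMSO baseline so potency means agonist or activator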
In short: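 HepG2, transient MRTU transfection, chimeric NR-GAL4/UAS reporters; 24 h compound exposure, 24-well. Readout: reporter mRNA via RT-PCR + capillary electrophoresis, fluorescence. Positive fit vs DMSO baseline.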

[8] = ATG_M_19_XSP2: Attagene TRANS-FACTORIAL Multi-Species (XSP2) HepG2 Assay for M32 Transcription Factor (Internal Marker) (AID 2283822)
In short: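 Internal background marker in a multi-species nuclear receptor TRANS panel: transfected HepG2 cells exposed 24 h, with 3 nM 6-alpha-fluorotestosterone and 1.5 nM norgestrel present. Readout is RT-PCR of reporter transcripts resolved by capillary electrophoresis, gain-of-signal versus DMSO.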

[9] = tested on: zebrafish Estrogen Receptor (ER2b), gene 317733; test: ATG_zfER2b_XSP2: Attagene TRANS-FACTORIAL Multi-Species (XSP2) HepG2 Assay for zebrafish Estrogen Receptor (ER2b) (AID 2283823);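 note: fitted upward as reporter gain over DMSO so potency reflects activation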
In short: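 In this multiplexed trans-activation format, HepG2 cells expressing exogenous NR-Gal4 fusions drive GAL4-UAS reporters. Exposure lasts 24 h, and reporter mRNA induction is read by RT-PCR with capillary electrophoresis detection.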

[10] = ATG_M_06_XSP2: Attagene TRANS-FACTORIAL Multi-Species (XSP2) HepG2 Assay for M06 Transcription Factor (Internal Marker) (AID 2283811);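 note: hits are increases in signal above the DMSO baseline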
In short: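 HepG2 cells transiently transfected with GAL4-UAS multi-reporter constructs, dosed 24 h with 3 nM 6-alpha-fluorotestosterone plus 1.5 nM norgestrel present to stimulate androgen receptor. Reporter mRNA quantified by RT-PCR, 6-FAM labelling, HpaI digestion and capillary electrophoresis; gain-of-signal fitted versus DMSO baseline.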

[11] = tested on: zebrafish Androgen Receptor (AR), gene 100005148; test: ATG_zfAR_XSP2: Attagene TRANS-FACTORIAL Multi-Species (XSP2) HepG2 Assay for zebrafish Androgen Receptor (AR) (AID 2283825);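 note: hits raise reporter mRNA above DMSO so AC50 reflects agonist-type gain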
In short: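 Zebrafish AR–GAL4 chimera transiently expressed with GAL4-UAS reporter in HepG2 cells, co-stimulated with 3 nM 6-alpha-fluorotestosterone and 1.5 nM norgestrel; 24 h dosing, reporter mRNA read by RT-PCR/capillary electrophoresis versus DMSO.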

[12] = target: Estrogen receptor (Homo sapiens) (UniProt P03372); test: ATG_hERa_XSP2: Attagene TRANS-FACTORIAL Multi-Species (XSP2) HepG2 Assay for human Estrogen Receptor (ERa) (AID 2283827)
In short: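 HepG2 cells transiently transfected with multiplexed GAL4-UAS reporters driven by chimeric receptor-Gal4 proteins, dosed 24 h with 3 nM 6-alpha-fluorotestosterone and 1.5 nM norgestrel present. Reporter mRNA by RT-PCR and capillary electrophoresis; gain-of-signal fit versus DMSO.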

[13] = target: frog Thyroid hormone Receptor alpha (TRa), thra-a (gene 397942) (UniProt P15204); test: ATG_frTRa_XSP1: Attagene TRANS-FACTORIAL Multi-Species (XSP1) HepG2 Assay for frog Thyroid hormone Receptor alpha (TRa) (AID 2283804)
In short: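 HepG2 cells transiently transfected with frog TRa-GAL4 chimeric reporter units, dosed 24 hr with 3 nM 6-alpha-fluorotestosterone present; reporter mRNA quantified by RT-PCR, fluorescent labelling and capillary electrophoresis, gain of signal versus DMSO.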

[14] = target: human Thyroid hormone Receptor alpha (TRa), THRA (gene 7067) (UniProt P10827); test: ATG_hTRa_XSP1: Attagene TRANS-FACTORIAL Multi-Species (XSP1) HepG2 Assay for human Thyroid hormone Receptor alpha (TRa) (AID 2283805)
In short: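 HepG2 cells transiently transfected with GAL4-UAS reporter units expressing chimeric NR-Gal4 proteins, dosed 24 hours with 3 nM 6-alpha-fluorotestosterone present. Reporter mRNA measured by RT-PCR and capillary electrophoresis; gain of signal fitted versus DMSO.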

[15] = tested on: turtle Thyroid Hormone Receptor, alpha (TRa), gene 101949057; test: ATG_trTRa_XSP1: Attagene TRANS-FACTORIAL Multi-Species (XSP1) HepG2 Assay for turtle Thyroid Hormone Receptor, alpha (TRa) (AID 2283806)
In short: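 HepG2 cells transiently transfected with GAL4-UAS reporter units and chimeric receptor-Gal4 constructs, with 3 nM 6-alpha-fluorotestosterone present. Reporter mRNA was quantified 24 h after dosing by RT-PCR, 6-FAM labelling and capillary electrophoresis; gain of signal versus DMSO.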

[16] = target: zebrafish Thyroid Hormone Receptor alpha (TRa), thraa (gene 30670) (UniProt Q98867); test: ATG_zfTRa_XSP1: Attagene TRANS-FACTORIAL Multi-Species (XSP1) HepG2 Assay for zebrafish Thyroid Hormone Receptor alpha (TRa) (AID 2283807)
In short: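 HepG2 cells transiently transfected with GAL4-UAS reporter units including a zebrafish TRa–Gal4 chimera, dosed 24 h with 3 nM 6-alpha-fluorotestosterone present. Reporter mRNA quantified by RT-PCR and capillary electrophoresis; gain versus DMSO.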

[17] = target: human Thyroid hormone Receptor beta (TRb), THRB (gene 7068) (UniProt P10828); test: ATG_hTRb_XSP1: Attagene TRANS-FACTORIAL Multi-Species (XSP1) HepG2 Assay for human Thyroid hormone Receptor beta (TRb) (AID 2283808)
In short: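 HepG2 cells transiently transfected with reporter units driving GAL4-UAS reporters for chimeric NR-Gal4 proteins; 24 h chemical exposure with 3 nM 6-alpha-fluorotestosterone present. Reporter mRNA quantified by RT-PCR and capillary electrophoresis, gain of signal versus DMSO.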

[18] = target: zebrafish Thyroid Hormone Receptor beta (TRb), thrb (gene 30607) (UniProt Q9PVE4); test: ATG_zfTRb_XSP1: Attagene TRANS-FACTORIAL Multi-Species (XSP1) HepG2 Assay for zebrafish Thyroid Hormone Receptor beta (TRb) (AID 2283809)
In short: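 HepG2 cells transiently transfected with multiplexed GAL4-UAS reporter units expressing chimeric zebrafish TRb–Gal4. Dosed 24 h with 3 nM 6-alpha-fluorotestosterone present; reporter mRNA measured by RT-PCR, HpaI digestion and capillary electrophoresis; gain of signal versus DMSO.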

[19] = ATG_XTT_Cytotoxicity_XSP1: Cytotoxicity Assessment in the Attagene TRANS-FACTORIAL Multi-Species (XSP1) HepG2 Assay (AID 2283810)
In short: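 XTT viability readout taken at 24 hours post-dosing in HepG2 liver cells co-treated with 3 nM 6-alpha-fluorotestosterone. Signal loss relative to DMSO controls reflects cytotoxicity.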

[20] = target: human Androgen Receptor (AR), AR (gene 367) (UniProt P10275); test: ATG_hAR_XSP2: Attagene TRANS-FACTORIAL Multi-Species (XSP2) HepG2 Assay for human Androgen Receptor (AR) (AID 2283820)
In short: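 HepG2 cells transiently transfected with GAL4-UAS reporter units driven by chimeric NR-Gal4 proteins, stimulated with 3 nM 6-alpha-fluorotestosterone plus 1.5 nM norgestrel. Reporter mRNA quantified 24 h after dosing by RT-PCR and capillary electrophoresis; gain-of-signal versus DMSO.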

Measured: AC50

Chain of Estrogen receptor beta (Homo sapiens) (Q92731 whole entry, looked up, the tested form may be a part): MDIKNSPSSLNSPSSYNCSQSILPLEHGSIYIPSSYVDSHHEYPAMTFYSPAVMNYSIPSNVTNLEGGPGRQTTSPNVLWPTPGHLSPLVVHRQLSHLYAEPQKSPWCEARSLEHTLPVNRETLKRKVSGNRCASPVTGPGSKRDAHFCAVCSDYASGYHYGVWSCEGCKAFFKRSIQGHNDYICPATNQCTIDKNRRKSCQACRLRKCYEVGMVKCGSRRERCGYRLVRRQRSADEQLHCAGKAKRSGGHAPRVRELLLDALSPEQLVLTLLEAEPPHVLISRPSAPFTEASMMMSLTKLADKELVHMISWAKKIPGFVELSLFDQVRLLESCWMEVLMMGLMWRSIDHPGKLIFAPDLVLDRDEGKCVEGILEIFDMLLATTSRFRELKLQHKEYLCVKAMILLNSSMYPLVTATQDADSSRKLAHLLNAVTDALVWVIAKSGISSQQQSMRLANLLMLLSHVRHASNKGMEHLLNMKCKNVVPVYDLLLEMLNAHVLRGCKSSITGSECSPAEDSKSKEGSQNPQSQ
Chain of zebrafish Estrogen Receptor (ER1), esr1 (gene 259252) (P57717 whole entry, looked up, the tested form may be a part): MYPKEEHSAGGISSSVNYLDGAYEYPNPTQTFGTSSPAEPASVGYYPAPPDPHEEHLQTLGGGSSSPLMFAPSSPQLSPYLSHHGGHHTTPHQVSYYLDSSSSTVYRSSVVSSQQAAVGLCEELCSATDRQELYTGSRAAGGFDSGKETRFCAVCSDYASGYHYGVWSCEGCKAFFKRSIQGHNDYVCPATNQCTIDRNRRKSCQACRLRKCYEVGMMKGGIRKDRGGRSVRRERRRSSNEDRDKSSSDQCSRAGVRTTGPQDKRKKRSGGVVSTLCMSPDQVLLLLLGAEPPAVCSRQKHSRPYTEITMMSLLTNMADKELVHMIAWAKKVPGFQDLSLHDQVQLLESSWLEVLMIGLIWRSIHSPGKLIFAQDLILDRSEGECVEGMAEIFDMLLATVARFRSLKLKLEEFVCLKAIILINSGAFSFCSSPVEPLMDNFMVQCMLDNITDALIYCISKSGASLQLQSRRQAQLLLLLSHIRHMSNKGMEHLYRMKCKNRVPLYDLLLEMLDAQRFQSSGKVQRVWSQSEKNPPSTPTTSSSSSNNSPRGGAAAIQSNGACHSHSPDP
Chain of chicken Estrogen Receptor (ERa), ESR1 (gene 396099) (P06212 whole entry, looked up, the tested form may be a part): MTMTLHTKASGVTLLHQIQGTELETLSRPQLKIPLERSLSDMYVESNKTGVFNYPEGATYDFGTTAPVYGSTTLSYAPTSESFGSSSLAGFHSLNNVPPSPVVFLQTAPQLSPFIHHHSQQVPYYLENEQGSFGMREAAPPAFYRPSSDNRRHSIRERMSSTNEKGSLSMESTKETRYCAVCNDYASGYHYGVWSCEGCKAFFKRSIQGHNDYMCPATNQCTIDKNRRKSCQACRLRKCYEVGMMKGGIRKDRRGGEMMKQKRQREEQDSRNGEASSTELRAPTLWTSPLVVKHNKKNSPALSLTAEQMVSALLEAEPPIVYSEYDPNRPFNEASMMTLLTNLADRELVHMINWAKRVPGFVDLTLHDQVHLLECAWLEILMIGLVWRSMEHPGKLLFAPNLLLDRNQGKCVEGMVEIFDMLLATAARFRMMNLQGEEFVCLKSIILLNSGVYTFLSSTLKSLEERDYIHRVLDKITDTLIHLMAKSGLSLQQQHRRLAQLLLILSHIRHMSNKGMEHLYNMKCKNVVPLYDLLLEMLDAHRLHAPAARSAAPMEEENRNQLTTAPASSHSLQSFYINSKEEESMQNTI
Chain of human Thyroid hormone Receptor beta (TRb), THRB (gene 7068) (P10828 whole entry, looked up, the tested form may be a part): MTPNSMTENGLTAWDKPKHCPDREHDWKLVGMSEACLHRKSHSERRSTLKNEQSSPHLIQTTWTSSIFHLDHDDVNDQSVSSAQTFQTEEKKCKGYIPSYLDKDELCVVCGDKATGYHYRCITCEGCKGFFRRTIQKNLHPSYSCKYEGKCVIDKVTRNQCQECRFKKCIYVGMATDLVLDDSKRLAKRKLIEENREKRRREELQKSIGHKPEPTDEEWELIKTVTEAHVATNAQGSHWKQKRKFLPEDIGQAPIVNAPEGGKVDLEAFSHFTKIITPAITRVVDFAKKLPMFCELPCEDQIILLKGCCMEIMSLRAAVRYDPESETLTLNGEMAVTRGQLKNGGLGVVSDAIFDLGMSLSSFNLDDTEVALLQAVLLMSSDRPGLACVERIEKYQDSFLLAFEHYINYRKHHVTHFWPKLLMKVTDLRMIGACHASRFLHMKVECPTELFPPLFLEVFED
Chain of GAL4 Transcription Factor (Internal Marker), GAL4 (gene 855828) (P04386 whole entry, looked up, the tested form may be a part): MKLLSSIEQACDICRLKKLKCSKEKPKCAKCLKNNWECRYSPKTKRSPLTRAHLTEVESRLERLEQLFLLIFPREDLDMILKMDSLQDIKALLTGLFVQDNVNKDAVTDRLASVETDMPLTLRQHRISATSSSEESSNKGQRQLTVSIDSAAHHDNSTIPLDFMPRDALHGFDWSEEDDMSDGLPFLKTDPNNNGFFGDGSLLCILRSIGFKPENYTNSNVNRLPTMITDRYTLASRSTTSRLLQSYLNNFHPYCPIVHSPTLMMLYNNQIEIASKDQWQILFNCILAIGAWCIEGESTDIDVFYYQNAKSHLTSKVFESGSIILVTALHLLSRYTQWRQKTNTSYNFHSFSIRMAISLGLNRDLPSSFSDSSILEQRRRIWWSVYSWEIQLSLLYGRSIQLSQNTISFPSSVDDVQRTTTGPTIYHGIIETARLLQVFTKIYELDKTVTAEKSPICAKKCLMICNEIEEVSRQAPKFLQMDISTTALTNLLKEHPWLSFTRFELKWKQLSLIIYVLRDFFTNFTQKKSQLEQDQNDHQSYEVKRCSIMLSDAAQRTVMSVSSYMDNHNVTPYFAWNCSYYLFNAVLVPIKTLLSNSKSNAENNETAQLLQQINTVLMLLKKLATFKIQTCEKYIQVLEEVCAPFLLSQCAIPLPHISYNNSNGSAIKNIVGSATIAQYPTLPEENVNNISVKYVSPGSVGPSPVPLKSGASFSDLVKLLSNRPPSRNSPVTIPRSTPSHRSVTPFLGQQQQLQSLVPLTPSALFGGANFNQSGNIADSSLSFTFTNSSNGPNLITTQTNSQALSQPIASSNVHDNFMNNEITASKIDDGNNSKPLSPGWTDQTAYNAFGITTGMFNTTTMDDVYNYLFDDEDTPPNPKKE
Chain of frog Thyroid hormone Receptor alpha (TRa), thra-a (gene 397942) (P15204 whole entry, looked up, the tested form may be a part): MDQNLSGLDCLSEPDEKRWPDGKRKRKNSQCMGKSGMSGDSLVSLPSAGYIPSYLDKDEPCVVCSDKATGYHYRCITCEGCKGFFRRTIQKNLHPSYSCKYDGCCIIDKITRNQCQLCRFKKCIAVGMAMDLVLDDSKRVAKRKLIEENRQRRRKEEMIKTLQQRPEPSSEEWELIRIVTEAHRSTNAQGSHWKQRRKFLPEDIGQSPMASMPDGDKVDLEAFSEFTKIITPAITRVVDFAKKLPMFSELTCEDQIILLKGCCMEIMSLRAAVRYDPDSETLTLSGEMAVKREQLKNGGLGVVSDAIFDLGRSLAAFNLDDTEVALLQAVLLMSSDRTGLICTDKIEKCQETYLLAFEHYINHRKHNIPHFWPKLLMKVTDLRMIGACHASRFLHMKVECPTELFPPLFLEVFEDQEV
Chain of zebrafish Thyroid Hormone Receptor alpha (TRa), thraa (gene 30670) (Q98867 whole entry, looked up, the tested form may be a part): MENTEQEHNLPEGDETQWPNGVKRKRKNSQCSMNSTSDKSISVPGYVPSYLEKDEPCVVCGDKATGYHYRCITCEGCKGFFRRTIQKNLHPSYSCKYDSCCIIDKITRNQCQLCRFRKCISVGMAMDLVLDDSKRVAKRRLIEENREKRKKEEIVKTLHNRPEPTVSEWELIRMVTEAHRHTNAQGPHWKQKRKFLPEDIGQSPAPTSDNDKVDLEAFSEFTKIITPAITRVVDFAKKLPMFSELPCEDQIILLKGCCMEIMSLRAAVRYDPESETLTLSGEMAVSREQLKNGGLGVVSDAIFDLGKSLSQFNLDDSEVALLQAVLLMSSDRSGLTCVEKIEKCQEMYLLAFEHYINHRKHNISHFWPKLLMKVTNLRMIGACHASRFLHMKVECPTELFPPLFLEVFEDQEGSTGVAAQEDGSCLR
Chain of zebrafish Thyroid Hormone Receptor beta (TRb), thrb (gene 30607) (Q9PVE4 whole entry, looked up, the tested form may be a part): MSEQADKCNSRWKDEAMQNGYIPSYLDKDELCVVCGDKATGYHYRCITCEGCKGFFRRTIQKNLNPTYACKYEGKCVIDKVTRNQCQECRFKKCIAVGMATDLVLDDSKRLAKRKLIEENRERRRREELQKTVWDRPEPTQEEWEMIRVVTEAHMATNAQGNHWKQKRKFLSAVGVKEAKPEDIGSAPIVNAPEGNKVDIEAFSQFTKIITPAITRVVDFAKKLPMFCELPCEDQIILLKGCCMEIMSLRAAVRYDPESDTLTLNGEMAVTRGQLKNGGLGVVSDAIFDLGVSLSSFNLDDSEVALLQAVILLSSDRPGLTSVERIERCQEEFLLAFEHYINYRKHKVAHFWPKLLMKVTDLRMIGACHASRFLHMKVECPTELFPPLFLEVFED
Chain of Estrogen receptor (Homo sapiens) (P03372 whole entry, looked up, the tested form may be a part): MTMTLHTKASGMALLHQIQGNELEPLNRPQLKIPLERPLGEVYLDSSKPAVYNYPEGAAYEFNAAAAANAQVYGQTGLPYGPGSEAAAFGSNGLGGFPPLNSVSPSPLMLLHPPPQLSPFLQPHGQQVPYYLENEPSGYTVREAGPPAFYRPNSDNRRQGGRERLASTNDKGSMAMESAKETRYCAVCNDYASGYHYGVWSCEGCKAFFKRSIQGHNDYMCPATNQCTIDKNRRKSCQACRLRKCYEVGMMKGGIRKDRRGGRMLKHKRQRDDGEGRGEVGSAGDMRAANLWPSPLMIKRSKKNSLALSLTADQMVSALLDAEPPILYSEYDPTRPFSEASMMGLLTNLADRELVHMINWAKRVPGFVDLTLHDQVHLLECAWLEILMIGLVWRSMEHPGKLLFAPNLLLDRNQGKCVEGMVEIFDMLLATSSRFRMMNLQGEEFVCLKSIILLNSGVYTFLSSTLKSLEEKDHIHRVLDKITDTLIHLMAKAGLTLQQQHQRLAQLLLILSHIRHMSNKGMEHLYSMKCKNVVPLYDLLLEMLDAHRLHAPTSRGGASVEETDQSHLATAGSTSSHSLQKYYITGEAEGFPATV

CC(=O)[C@@]1(O)CC[C@H]2[C@@H]3CCC4=CC(=O)CC[C@]4(C)[C@H]3CC[C@@]21C
active: [1] 37.4 µM and 11.9 µM | [2] 100000 nM | [5] 38.3 µM and 14.9 µM | [6] 65.6 µM and 13.5 µM | [7] 34.1 µM and 27.4 µM | [9] 87.6 µM and 58.2 µM
inactive: [2] | [3] | [4] | [8]

Cc1c(C)c2c(c(C)c1O)CCC(C)(COc1ccc(CC3SC(=O)NC3=O)cc1)O2 (stereo not drawn)
inactive: [10] | [1] | [2] | [4] | [5] | [7] | [9] | [11] | [12]

CCN(CC)CCOc1ccc(C(=C(Cl)c2ccccc2)c2ccccc2)cc1
active: [13] 945 nM | [14] 1930 nM | [15] 1130 nM | [16] 2960 nM | [17] 2020 nM | [18] 1570 nM | [19] 31400 nM
inactive: [10] | [3] | [4] | [6] | [20] | [9]

CC(=O)O[C@]1(C(C)=O)CC[C@H]2[C@@H]3C=C(Cl)C4=CC(=O)[C@@H]5C[C@@H]5[C@]4(C)[C@H]3CC[C@@]21C
active: [9] 26 µM
inactive: [13] | [15] | [16] | [17] | [18] | [19] | [10] | [4] | [6] | [7]
